# From PubChem BioAssay AID1159580 (chemical genetic matrix, 2015)
# In all, about 5,500 compounds went through this assay and about 2,000 (36%) were called active. Inconclusive results (about 18%) are left out. Some of the results follow. Unmarked numbers belong to inactive results. Rule as the data show it: active = normalized growth mostly below about 0.91 (no sharp cut-off); inconclusive = no clear call, values can overlap the other calls; inactive = mostly above about 0.92.
# Experiment: chemical genetic growth profiling, strain panel (AID 1159580);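 also: tested at 20 µM; growth read once vehicle control cultures reached saturation at 30 °C; 1 = growth at the plate median or of vehicle wells; lower values mean less growth of the strain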
# Settings: growth OD
smiles,measurement,setting,value
C=CCc1ccc(O)c(OC)c1,normalized growth,"S. cerevisiae deletion strains, locus YJL187C, strain SWE1, active compounds read low",0.999
same,normalized growth,"S. cerevisiae deletion strains, locus YJR043C, strain POL32, active compounds read low",0.913
same,normalized growth,"S. cerevisiae deletion strains, locus YJR066W, strain TOR1, active compounds read low",0.973
same,normalized growth,"S. cerevisiae deletion strains, locus YJR075W, strain HOC1, active compounds read low",0.885
same,normalized growth,"S. cerevisiae deletion strains, locus YKL009W, strain mrt4, active compounds read low",0.998
same,normalized growth,"S. cerevisiae deletion strains, locus YKL068W, active compounds read low",0.923 (active)
same,normalized growth,"S. cerevisiae deletion strains, locus YKL085W, strain MDH1 (second series), active compounds read low",0.894 (active)
same,normalized growth,"S. cerevisiae deletion strains, locus YKL085W, strain MDH1, active compounds read low",0.894 (active)
same,normalized growth,"S. cerevisiae deletion strains, locus YKL160W, strain elf1, active compounds read low",1.02
same,normalized growth,"S. cerevisiae deletion strains, locus YKR001C, strain vps1, active compounds read low",0.813 (active)
same,normalized growth,"S. cerevisiae deletion strains, locus YKR026C, strain gcn3, active compounds read low",0.989
same,normalized growth,"S. cerevisiae deletion strains, locus YKR091W, strain srl3, active compounds read low",0.992
same,normalized growth,"S. cerevisiae deletion strains, locus YLL001W, strain dnm1, active compounds read low",1.02
same,normalized growth,"S. cerevisiae deletion strains, locus YLL026W, active compounds read low",0.989
same,normalized growth,"S. cerevisiae deletion strains, locus YLL041C, strain sdh2, active compounds read low",0.989
same,normalized growth,"S. cerevisiae deletion strains, locus YLR027C, strain aat2, active compounds read low",0.99
same,normalized growth,"S. cerevisiae deletion strains, locus YLR039C, strain RIC1, active compounds read low",0.605 (active)
same,normalized growth,"S. cerevisiae deletion strains, locus YLR058C, strain SHM2, active compounds read low",0.949
same,normalized growth,"S. cerevisiae deletion strains, locus YLR102C, strain apc9, active compounds read low",0.95
same,normalized growth,"S. cerevisiae deletion strains, locus YLR113W, strain HOG1, active compounds read low",0.962
same,normalized growth,"S. cerevisiae deletion strains, locus YLR221C, strain rsa3, active compounds read low",1.01
same,normalized growth,"S. cerevisiae deletion strains, locus YLR258W, strain gsy2, active compounds read low",1.01
same,normalized growth,"S. cerevisiae deletion strains, locus YLR262C, strain YPT6 (second series), active compounds read low",0.998
same,normalized growth,"S. cerevisiae deletion strains, locus YLR262C, strain YPT6, active compounds read low",0.674
same,normalized growth,"S. cerevisiae deletion strains, locus YLR268W, strain sec22, active compounds read low",1.01
same,normalized growth,"S. cerevisiae deletion strains, locus YLR320W, strain mms22, active compounds read low",0.996
same,normalized growth,"S. cerevisiae deletion strains, locus YLR330W, strain CHS5, active compounds read low",0.885 (active)
same,normalized growth,"S. cerevisiae deletion strains, locus YLR342W, strain FKS1 (second series), active compounds read low",0.888
same,normalized growth,"S. cerevisiae deletion strains, locus YLR342W, strain FKS1, active compounds read low",0.999
same,normalized growth,"S. cerevisiae deletion strains, locus YLR357W, strain rsc2, active compounds read low",0.992
same,normalized growth,"S. cerevisiae deletion strains, locus YLR370C, strain arc18, active compounds read low",0.997
same,normalized growth,"S. cerevisiae deletion strains, locus YLR371W, strain rom2, active compounds read low",0.692 (active)
same,normalized growth,"S. cerevisiae deletion strains, locus YLR384C, strain iki3, active compounds read low",0.991
same,normalized growth,"S. cerevisiae deletion strains, locus YLR418C, strain cdc73, active compounds read low",0.799 (active)
same,normalized growth,"S. cerevisiae deletion strains, locus YML016C, strain PPZ1, active compounds read low",0.91 (active)
same,normalized growth,"S. cerevisiae deletion strains, locus YML032C, strain rad52, active compounds read low",0.93
same,normalized growth,"S. cerevisiae deletion strains, locus YML120C, strain ndi1, active compounds read low",1.03
same,normalized growth,"S. cerevisiae deletion strains, locus YML124C, strain tub3, active compounds read low",0.917 (active)
same,normalized growth,"S. cerevisiae deletion strains, locus YMR058W, strain fet3, active compounds read low",1
same,normalized growth,"S. cerevisiae deletion strains, locus YMR078C, strain ctf18, active compounds read low",0.917
same,normalized growth,"S. cerevisiae deletion strains, locus YMR125W, strain sto1, active compounds read low",0.965
same,normalized growth,"S. cerevisiae deletion strains, locus YMR129W, active compounds read low",0.984
same,normalized growth,"S. cerevisiae deletion strains, locus YMR205C, strain PFK2, active compounds read low",0.995
same,normalized growth,"S. cerevisiae deletion strains, locus YMR223W, strain ubp8, active compounds read low",0.936
same,normalized growth,"S. cerevisiae deletion strains, locus YMR231W, strain pep5, active compounds read low",0.983
same,normalized growth,"S. cerevisiae deletion strains, locus YMR307W, strain GAS1, active compounds read low",1
same,normalized growth,"S. cerevisiae deletion strains, locus YNL067W, strain RPL9B, active compounds read low",0.97
same,normalized growth,"S. cerevisiae deletion strains, locus YNL071W, strain lat1, active compounds read low",0.959
same,normalized growth,"S. cerevisiae deletion strains, locus YNL153C, strain GIM3, active compounds read low",0.991
same,normalized growth,"S. cerevisiae deletion strains, locus YNL183C, strain NPR1, active compounds read low",0.928
same,normalized growth,"S. cerevisiae deletion strains, locus YNL209W, strain ssb2, active compounds read low",0.999
same,normalized growth,"S. cerevisiae deletion strains, locus YNL233W, strain BNI4, active compounds read low",0.901
same,normalized growth,"S. cerevisiae deletion strains, locus YNL248C, strain rpa49, active compounds read low",1
same,normalized growth,"S. cerevisiae deletion strains, locus YNL250W, strain rad50, active compounds read low",0.924
same,normalized growth,"S. cerevisiae deletion strains, locus YNL271C, strain bni1, active compounds read low",0.931
same,normalized growth,"S. cerevisiae deletion strains, locus YNL298W, strain CLA4, active compounds read low",0.995
same,normalized growth,"S. cerevisiae deletion strains, locus YNL307C, strain MCK1, active compounds read low",0.932
same,normalized growth,"S. cerevisiae deletion strains, locus YNL322C, strain KRE1 (second series), active compounds read low",0.993
same,normalized growth,"S. cerevisiae deletion strains, locus YNR049C, strain mso1, active compounds read low",0.988
same,normalized growth,"S. cerevisiae deletion strains, locus YNR052C, strain pop2, active compounds read low",1.01
same,normalized growth,"S. cerevisiae deletion strains, locus YOL012C, strain htz1",0.778
same,normalized growth,"S. cerevisiae deletion strains, locus YOL147C, strain pex11, active compounds read low",0.939
same,normalized growth,"S. cerevisiae deletion strains, locus YOR001W, strain rrp6, active compounds read low",1.01
same,normalized growth,"S. cerevisiae deletion strains, locus YOR061W, strain CKA2, active compounds read low",0.948
same,normalized growth,"S. cerevisiae deletion strains, locus YOR069W, strain VPS5, active compounds read low",0.948
same,normalized growth,"S. cerevisiae deletion strains, locus YOR070C, strain gyp1, active compounds read low",0.996
same,normalized growth,"S. cerevisiae deletion strains, locus YOR080W, strain dia2, active compounds read low",0.989
same,normalized growth,"S. cerevisiae deletion strains, locus YOR083W, strain WHI5, active compounds read low",1.04
same,normalized growth,"S. cerevisiae deletion strains, locus YOR106W, strain vam3, active compounds read low",1.04
same,normalized growth,"S. cerevisiae deletion strains, locus YOR136W, strain idh2, active compounds read low",0.992
same,normalized growth,"S. cerevisiae deletion strains, locus YOR144C, strain elg1, active compounds read low",0.937
same,normalized growth,"S. cerevisiae deletion strains, locus YOR184W, strain ser1, active compounds read low",0.973
same,normalized growth,"S. cerevisiae deletion strains, locus YOR231W, strain MKK1, active compounds read low",0.982
same,normalized growth,"S. cerevisiae deletion strains, locus YOR265W, strain rbl2, active compounds read low",0.999
same,normalized growth,"S. cerevisiae deletion strains, locus YOR270C, strain vph1, active compounds read low",0.964
same,normalized growth,"S. cerevisiae deletion strains, locus YOR290C, strain snf2, active compounds read low",0.986
same,normalized growth,"S. cerevisiae deletion strains, locus YOR316C, strain cot1, active compounds read low",0.939
same,normalized growth,"S. cerevisiae deletion strains, locus YPL051W, strain arl3, active compounds read low",1.02
same,normalized growth,"S. cerevisiae deletion strains, locus YPL078C, strain atp4, active compounds read low",1.01
same,normalized growth,"S. cerevisiae deletion strains, locus YPL106C, strain sse1, active compounds read low",0.948
same,normalized growth,"S. cerevisiae deletion strains, locus YPL240C, strain hsp82, active compounds read low",0.993
same,normalized growth,"S. cerevisiae deletion strains, locus YPL256C, strain CLN2, active compounds read low",0.973
same,normalized growth,"S. cerevisiae deletion strains, locus YPR119W, strain clb2, active compounds read low",0.916 (active)
same,normalized growth,"S. cerevisiae deletion strains, locus YPR141C, strain kar3, active compounds read low",0.879 (active)
same,normalized growth,"S. cerevisiae deletion strains, locus YPR163C, strain tif3, active compounds read low",0.969
same,normalized growth,"S. cerevisiae deletion strains, locus YPR167C, strain met16, active compounds read low",0.947
same,normalized growth,"S. cerevisiae deletion strains, strain wtn01, active compounds read low",0.988
same,normalized growth,"S. cerevisiae strains, strain wild type, active compounds read low",0.95
